System: ROS1
Details: concentration: 1 μM, replicates: in singlicate; n = 1
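Note: KINOMEscan kinase panel screen.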

Compound | %Inh
COC(=O)Nc1nc2cc(Oc3ccc(NC(=O)Nc4cc(C(F)(F)F)ccc4F)cn3)ccc2[nH]1.Cl.Cl [GW681170] | 27%
Fc1ccc(-c2ncn(C3CCNCC3)c2-c2ccnc(Oc3ccc(-c4ccccc4)cc3)n2)cc1 [SB-245391] | 0%
Cc1ccc(C)c(NC(=O)NC2CCN(c3ccnc(Nc4ccc(F)cc4)n3)C2)c1 (centres unmarked) [GSK1379720] | 0%
CSc1cccc2c(-c3ccncn3)c(-c3ccc(F)cc3)nn12 [GW514786] | 0%
Oc1cc(Nc2ccnc3cc(I)ccc23)ccc1F [GW552771] | 0%
Cc1ccc(S(=O)(=O)Nc2ccc(Nc3nccc(Nc4cccc5[nH]ncc45)n3)cc2)cc1 [GSK581271] | 25%
COc1cccc(-c2ccc3c(NC(=O)C4CC4)n[nH]c3n2)c1 [SB-710903] | 0%
O=C(Nc1cccc(-c2nn3ccccc3c2-c2ccnc(Nc3cccc(C(F)(F)F)c3)n2)c1)c1c(F)cccc1F [GSK292658] | 0%
Cl.Cl.NCC(NCc1ccc(-c2ccnc3[nH]ccc23)s1)c1ccccc1 (centres unmarked) [GSK1321565] | 60%
CCn1c(-c2nonc2N)nc2c(C#CC(C)(C)O)nc(OC[C@H](N)c3ccccc3)cc21 [GSK943949] | 2%
COCCOCCOc1cc2ncc3c4ccc(C#N)cc4[nH]c3c2cc1OC | 51%
Clc1ccc(-c2nn3ncccc3c2-c2ccnc(Nc3ccc4c(c3)OCCO4)n2)cc1 [GW829116] | 0%
COc1cccc(NC(=O)NC2CCN(c3ccnc(Nc4cc(OC)c(OC)c(OC)c4)n3)C2)c1 (centres unmarked) [GSK1379763] | 23%
COc1cccc(C(=O)Nc2cccc(Oc3ccc4nc(NC(=O)C5CC5)cn4n3)c2)c1 | 0%
CN(C)Cc1ccc(-c2ccc3c(Nc4ccc(Oc5ccccn5)cc4)ccnc3c2)o1 [GW567148] | 0%
Nc1ncc(-c2cccnc2)c2scc(-c3ccc4c(c3)CCN4C(=O)Cc3ccccc3)c12 [GSK683281] | 27%

Compound | %Inh
COc1ccc(Nc2nccc(NCCNC(=O)c3cc4ccccc4s3)n2)cc1 [GSK1379896] | 9%
O=C(Nc1n[nH]c2nc(-c3ccc(O)cc3)ccc12)C1CC1 [SB-710363] | 0%
O=C(Nc1cccc(-c2nn3ccccc3c2-c2ccnc(Nc3cccc(F)c3)n2)c1)c1c(F)ccc(F)c1Cl [GSK357952] | 18%
CN1CCN(Cc2cccc(-c3ccc4c(Nc5ccc(Oc6ccccc6)cc5)ccnc4c3)c2)CC1 [GW578342] | 0%
COc1cc(Nc2nccc(N3CCC(NC(=O)Nc4cccc(C(C)=O)c4)C3)n2)cc(OC)c1OC (centres unmarked) [GSK1379753] | 30%
c1ccc(Oc2ccc(Nc3ccnc4cc(-c5ccc(CNCCN6CCOCC6)o5)ccc34)cc2)nc1 [GW567145] | 0%
CC(C)c1nc(-c2cccc(NS(=O)(=O)c3c(F)cccc3F)c2F)c(-c2ccnc(Nc3ccc(N4CCOCC4)nc3)n2)s1 [GSK2008607] | 35%
C[C@@H](Oc1cc(-n2cnc3cc(-c4ccnc(NCCS(C)(=O)=O)c4)ccc32)sc1C(N)=O)c1ccccc1Cl [GSK907232] | 13%
Cn1cc(-c2[nH]c3cc(NC(=O)[C@H](N)C4CCCCC4)cc4c3c2C=NNC4=O)cn1 | 37%
CCS(=O)(=O)c1ccc(OC)c(Nc2nccc(-c3c(-c4cccc(NC(=O)c5c(F)cccc5F)c4)nn4ncccc34)n2)c1 [GSK326180] | 0%
Cl.NC(=O)c1cccc(Nc2nccc(Nc3ccc(Oc4c(Cl)cccc4Cl)c(Cl)c3)n2)c1 [GW659009] | 0%
Nc1ncc(-c2ccc3nccc(-c4ccncc4)c3c2)cc1S(=O)(=O)N1CCOCC1 [GSK1627798] | 15%
Cn1cc(-c2ccc3c(c2)CCN3C(=O)Cc2cccc(Cl)c2)c2c(N)ncnc21 [GSK2606590] | 31%
CC(C)(C)c1ccc2nccc(Nc3cccc(O)c3)c2c1 [GW856795] | 0%
CC(=O)Nc1nc2cnc(Nc3cc(NC(=O)c4cccc(C5(C#N)CC5)c4Cl)ccc3C)nc2s1 | 0%
COc1cc(Nc2nccc(N3CCC(NC(=O)c4cc5ccccc5s4)C3)n2)cc(OC)c1OC (centres unmarked) [GSK1379760] | 45%

Source: paper PMC5540273 (PLoS ONE, 2017)
